This note sets out measurements from PubChem BioAssay (NCI).

This is part of a sample that, as a whole, favours compounds with a hit. Of some 83,000 tested, about 20% had one in any assay.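 Note: values are percent growth. 100 is the growth of untreated cells, values between 100 and 0 indicate rising inhibition; between -100 and 0 indicates cell death.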 The source made the active and inactive calls. The calls were made as follows: active = growth percent below 10; inactive = the rest.

The first test deals with SN12C renal. Kind of test: NCI-60 one-dose screen, 48 h (100 = growth as untreated, 0 = no growth, -100 = all killed). Conditions: 10 µM unless noted.
`N=C(N)c1nn(C2OC(CO)C(O)C2O)c2nc[nH]c(=O)c12` (stereo not drawn): the growth was 6.98% (active).

In the case of `CC(C)C(=O)OCCOc1ccc(C(C)(C)C)cc1`, the growth was 89.4% (inactive).

For the compound `OCCNc1ccccc1`, the growth is 108% (inactive).

As to `C/C(=N\Nc1ccc([N+](=O)[O-])cc1[N+](=O)[O-])c1ccc(Br)cc1`, the growth was 96.2% (inactive).

As to `C=C(C)COc1ccc(C(C)(C)C)cc1`, the growth is 103% (inactive).

`CCC(C)c1c(N)n(S(=O)(=O)c2ccc(C)cc2)oc1=O` (stereo not drawn): the growth was 106% (inactive).

Take `Nc1ccn(C2CC(N)C(CO)O2)c(=O)n1` (stereo not drawn): the growth is 67.4% (inactive).

As for `CN(CCCN(C)CCC1CCCCC1)CCC1CCCCC1`, the growth is 53.1% (inactive).

Turning to `O=S(Cc1ccccc1)/C(=C/NC(=S)Nc1cc(Cl)ccc1Cl)c1ccccc1` (stereo not drawn), the growth is 98.5% (inactive).

As to `Cc1c(Cl)cccc1N=C=S`, the growth is 99.9% (inactive).

On to `CCCC1OC(c2ccco2)OCC1CC` (stereo not drawn), for which the growth was 98.4% (inactive).

In the case of `CN1CCCN(C(c2ccccc2)c2ccc(Br)cc2)CC1` (stereo not drawn), the growth was 65.4% (inactive).

Consider `OCCOc1ccc(-c2cc(-c3ccccn3)nc(-c3ccccn3)c2)cc1`, for which the growth is 11.7% (inactive).

`O=C(Nc1cccc(Cl)c1)c1ccc(Cl)cc1Cl`: the growth is 92.9% (inactive).

For `CC(=O)Oc1c(Cl)cccc1-c1ccccc1`, the growth is 96.6% (inactive).

In the case of `C/C=C/C1OCC(CC)C(CCC)O1` (stereo not drawn), the growth is 99.5% (inactive).

In the case of `COc1cccc(C(=O)O)c1OC`, the growth is 96.6% (inactive).

With `CC(C)C1CCC(C)C(O)C1` (stereo not drawn), the growth was 96.3% (inactive).

On to `COc1cc(CC#N)c([N+](=O)[O-])cc1OC`, for which the growth was 104% (inactive).

As for `CCCNS(=O)(=O)c1ccc(Cl)cc1`, the growth was 103% (inactive).

As for `CCOC(=O)/C(C)=C\c1ccc(OC)c(OC)c1`, the growth is 104% (inactive).

As to `O=C(NCc1ccccc1)c1cccc([N+](=O)[O-])c1`, the growth is 104% (inactive).

Take `C/C(=N\O)c1ccccn1`: the growth is 91.4% (inactive).

Consider `CC1(C)OC(=O)CC1=O`, for which the growth is 105% (inactive).

Regarding `O=C1C=Cc2ccccc2/C1=C/c1[nH]c(=O)[nH]c1O`, the growth is 60.6% (inactive).

Turning to `Nc1ncnc2c1ncn2C1OC(CO)C2OC21` (stereo not drawn), the growth is 95.7% (inactive).

Consider `C=CCS(C)(=O)=O`, for which the growth is 98.1% (inactive).

`Cc1ccc(C2CCCCC2)cc1Br`: the growth was 101% (inactive).

`Cc1ccc2[nH]c3ccccc3c2c1`: the growth is 109% (inactive).

For `Cc1ccc(/C=N/NC(N)=S)s1`, the growth is 99% (inactive).

In the case of `O=S(=O)(O)c1cccnc1`, the growth was 105% (inactive).

Take `O=C(O)c1ccccc1Cc1ccc2c(c1)CCCC2`: the growth was 102% (inactive).

Consider `Nc1cc(F)ccc1[N+](=O)[O-]`, for which the growth is 98.6% (inactive).

For `CCOc1ccc(C(=O)O)cc1`, the growth was 113% (inactive).

Regarding `CCCCOC(=O)c1ccccc1O`, the growth is 107% (inactive).

A further test has as its system UO-31 renal. The test is described as above. Conditions: 10 µM unless noted.
`O=C(O)CSCC(=O)Nc1cc(C(F)(F)F)ccc1Cl`: the growth was 84.4% (inactive).

Turning to `N=C(N)c1nn(C2OC(CO)C(O)C2O)c2nc[nH]c(=O)c12` (stereo not drawn), the growth was 13.1% (inactive).

On to `CC(C)C(=O)OCCOc1ccc(C(C)(C)C)cc1`, for which the growth is 89.6% (inactive).

`OCCNc1ccccc1`: the growth was 90.9% (inactive).

Regarding `C/C(=N\Nc1ccc([N+](=O)[O-])cc1[N+](=O)[O-])c1ccc(Br)cc1`, the growth was 85% (inactive).

Take `O=C(Oc1ccccc1Cl)c1ccc(Cl)cc1Cl`: the growth is 85.4% (inactive).

Consider `C=C(C)COc1ccc(C(C)(C)C)cc1`, for which the growth was 95.3% (inactive).

Consider `CCC(C)c1c(N)n(S(=O)(=O)c2ccc(C)cc2)oc1=O` (stereo not drawn), for which the growth is 89.5% (inactive).

As to `Nc1ccn(C2CC(N)C(CO)O2)c(=O)n1` (stereo not drawn), the growth was 72.6% (inactive).

On to `CN(CCCN(C)CCC1CCCCC1)CCC1CCCCC1`, for which the growth is 49.8% (inactive).

As for `O=S(Cc1ccccc1)/C(=C/NC(=S)Nc1cc(Cl)ccc1Cl)c1ccccc1` (stereo not drawn), the growth was 83.9% (inactive).

As to `Cc1c(Cl)cccc1N=C=S`, the growth was 81.1% (inactive).

Consider `CCCC1OC(c2ccco2)OCC1CC` (stereo not drawn), for which the growth was 77.6% (inactive).

With `CN1CCCN(C(c2ccccc2)c2ccc(Br)cc2)CC1` (stereo not drawn), the growth was 60.5% (inactive).

On to `OCCOc1ccc(-c2cc(-c3ccccn3)nc(-c3ccccn3)c2)cc1`, for which the growth was -14.5% (active).

With `O=C(Nc1cccc(Cl)c1)c1ccc(Cl)cc1Cl`, the growth was 82.7% (inactive).

Regarding `CC(=O)Oc1c(Cl)cccc1-c1ccccc1`, the growth was 84.8% (inactive).

As to `C/C=C/C1OCC(CC)C(CCC)O1` (stereo not drawn), the growth is 81.1% (inactive).

Take `COc1cccc(C(=O)O)c1OC`: the growth was 86.5% (inactive).

Turning to `CC(C)C1CCC(C)C(O)C1` (stereo not drawn), the growth is 89.3% (inactive).

With `COc1cc(CC#N)c([N+](=O)[O-])cc1OC`, the growth was 96% (inactive).

Consider `CCCNS(=O)(=O)c1ccc(Cl)cc1`, for which the growth is 89.9% (inactive).

Consider `CCOC(=O)/C(C)=C\c1ccc(OC)c(OC)c1`, for which the growth is 95.1% (inactive).

On to `O=C(NCc1ccccc1)c1cccc([N+](=O)[O-])c1`, for which the growth was 70.1% (inactive).

`OCCc1ccc(Cl)cc1`: the growth was 90.5% (inactive).

As for `C/C(=N\O)c1ccccn1`, the growth is 88.1% (inactive).

For the compound `CC1(C)OC(=O)CC1=O`, the growth was 92.9% (inactive).

On to `O=C1C=Cc2ccccc2/C1=C/c1[nH]c(=O)[nH]c1O`, for which the growth was 52.5% (inactive).

Turning to `Nc1ncnc2c1ncn2C1OC(CO)C2OC21` (stereo not drawn), the growth is 100% (inactive).

For `C=CCS(C)(=O)=O`, the growth was 90.3% (inactive).

`Cc1ccc(C2CCCCC2)cc1Br`: the growth was 83.2% (inactive).

As for `Cc1ccc2[nH]c3ccccc3c2c1`, the growth is 91.3% (inactive).

As for `Cc1ccc(/C=N/NC(N)=S)s1`, the growth was 90.5% (inactive).

Consider `O=S(=O)(O)c1cccnc1`, for which the growth was 109% (inactive).

With `O=C(O)c1ccccc1Cc1ccc2c(c1)CCCC2`, the growth is 73.1% (inactive).

Regarding `Nc1cc(F)ccc1[N+](=O)[O-]`, the growth was 94.2% (inactive).

Take `CCOc1ccc(C(=O)O)cc1`: the growth is 102% (inactive).

On to `CCCCOC(=O)c1ccccc1O`, for which the growth is 99.2% (inactive).
